The panel holds about 79,000 compounds, 15% with a hit somewhere; the sample as a whole holds those more often. Rule as the data show it: active = growth inhibition above about 70%; inactive = the rest. Where a SMILES comes first, the peptide text is derived from it. [ ]: non-standard residue; d: D form. ξ: configuration not given here. ξF = NC(Cc1ccccc1)C(=O)O
Legend:
[1] = NCI Yeast Anticancer Drug Screen. Data for the rad50 strain (AID 155);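 also: 0% = growth of vehicle-only cultures of the same strain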; details: S. cerevisiae rad50 strain growth inhibition; at 50.0 µM; stronger effect = higher value
How it was run: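 DNA repair mutant yeast, compound exposure, growth read-out; inhibition is taken relative to vehicle.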

[2] = NCI Yeast Anticancer Drug Screen. Data for the mec2-1 strain (AID 157); details: S. cerevisiae mec2-1 strain, at 50.0 µM, stronger effect = higher value
How it was run: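 mec2-1 yeast strain, carrying an alteration in DNA damage repair or cell cycle control, was exposed to compounds; growth inhibition was measured relative to vehicle-treated controls.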

[3] = NCI Yeast Anticancer Drug Screen. Data for the sgs1 mgt1 strain (AID 161);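 also: 0% = growth of cultures given vehicle only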; details: S. cerevisiae sgs1 mgt1 strain, at 50.0 µM, stronger effect = higher value
How it was run: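 This yeast growth screen uses a strain with defined DNA-repair lesions; compound-treated growth is compared with vehicle-treated growth.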

[4] = NCI Yeast Anticancer Drug Screen. Data for the bub3 strain (AID 167); details: S. cerevisiae bub3 mutant strain, at 50.0 µM, stronger effect = higher value
How it was run: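 In this screen, a yeast mutant lacking normal mitotic checkpoint function is challenged with compound. Relative growth versus vehicle gives the inhibition value.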

[5] = NCI Yeast Anticancer Drug Screen. Data for the mlh1 rad18 strain (AID 175); details: S. cerevisiae mlh1 rad18 strain growth inhibition; at 50.0 µM; stronger effect = higher value
How it was run: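 Growth inhibition of the yeast strain was measured after compound exposure and expressed relative to vehicle-treated controls. The strain carries defined defects in DNA damage repair.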

[6] = NCI Yeast Anticancer Drug Screen. Data for the cln2 rad14 strain (AID 165);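 also: 0% = growth equal to vehicle treated cultures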; details: S. cerevisiae cln2 rad14 strain, at 50.0 µM, stronger effect = higher value
How it was run: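 Yeast carrying cln2 and rad14 alterations (cell cycle control and DNA damage repair) were exposed to compounds. Growth inhibition was measured against vehicle-treated controls.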

Measured: growth inhibition

Clc1ccc(C2C3COc4ccccc4C3=NN2c2ccccc2)cc1 (configuration not stated)
inactive: [1] -26.1% | [2] -29.9% | [3] -14.8% | [4] -29.5% | [5] -13.3%

CCOC(=O)COc1cc(-c2ccccc2)nc2cc(F)ccc12
inactive: [1] 10.5% | [2] 7.95% | [6] -18.4% | [4] -4.1% | [5] -25.9%

CC1OC23CCCCC2C(C#N)(C#N)C1(C#N)C(=N)O3 (configuration not stated)
inactive: [1] 3.65% | [2] 9.5% | [3] -36% | [4] -35% | [5] 2.95%

O=C1NC(N/N=C\C(O)C(O)C(O)C(O)CO)=N/C1=C\c1ccc(Cl)cc1 (configuration not stated)
inactive: [1] 23.6% | [2] 30.6% | [3] 25.8% | [4] 24.4% | [5] 17.6%

COC(=O)C1=CO[C@@H](OC2OC(CO)C(O)C(O)C2O)[C@H]2[C@@H](C)[C@@H](O)[C@@H](O)[C@@H]12 (some centres not stated)
inactive: [1] -5.15% | [2] -10.1% | [3] -0.75% | [4] -5.9% | [5] -57.7%

CC(C)Cc1ccc(C(C)C(=O)O)cc1 (configuration not stated)
inactive: [1] 0.5% | [2] 9.7% | [3] -4.5% | [5] 3.25%

C/C(O)=C/c1nc2sc(C)c(C)c2c(=O)s1
inactive: [1] 14.4% | [2] 9.35% | [3] 9.85% | [4] 15.2% | [5] -16.5%

C=C1C(=O)O[C@@H]2C[C@@]3(C)CC(=O)C=C(C)[C@@H]3C[C@H]12
inactive: [1] 12.6% | [2] -7.15% | [3] -7.2% | [5] -16.4%

O=C1NC(N/N=C\c2ccccc2)=N/C1=C/c1ccccc1
inactive: [1] -2.9% | [2] 5.2% | [3] -0.1% | [4] -0.3% | [5] -26.5%

CC(=O)c1ccc(NC(=O)/C(CC(=O)/C=C/c2ccccc2)=N/NC(N)=S)cc1
inactive: [1] 37.1% | [2] -32.4% | [6] 16.3% | [4] 35.1% | [5] 9.65%

COc1cc([C@H]2OC[C@@H]3C(c4cc(OC)c5c(c4)OCO5)OC[C@H]23)cc(OC)c1OC (some centres not stated)
inactive: [1] -8.65% | [2] -34.6% | [6] 21% | [4] -1.35% | [5] -53.1%

Cc1ccc(OCC2OC(n3cnc4nc(Cl)nc(Cl)c43)CC2Oc2ccc(C)cc2)cc1 (configuration not stated)
inactive: [1] 36% | [2] 12.4% | [3] 50.5% | [4] 57.6% | [5] 15.2%

C=CC1=C(C)C2=NC1=CC1=NC(=C(CC)/C1=C\O)C=C1N=C3C(=C1C)C(=O)[C@H](C(=O)OC)C3=C1NC(=C2)[C@@H](C)[C@@H]1CCC(=O)O
inactive: [1] -19.7% | [2] 0.7% | [6] 9.15% | [4] -4.35%

Cc1nnc(SCC2=C(C(=O)O)N3C(=O)C(NC(=O)Cn4cnnn4)C3SC2)s1 (configuration not stated)
inactive: [1] 41.8% | [2] 3.45% | [3] 15.6% | [4] -1.9% | [5] 13.3%

COc1cc(Oc2c(C)c(Cl)c(OC)c(Cl)c2OC)c2c(c1Cl)COC2=O
inactive: [1] 28.5% | [2] -6.45% | [6] 17.6% | [4] -5.75% | [5] 22.8%

COc1cc2c(c3c1c(=O)c1ccccc1n3C)C=C([N+](=O)[O-])C(C)(C)O2
inactive: [1] 1.4% | [2] -32.8% | [6] 6.95% | [4] -39.5% | [5] -25.3%

CC(=O)C(C(C)=O)c1ccccc1
inactive: [1] -5.15% | [2] 2.7% | [3] 3.05% | [4] 4.05% | [5] -5.75%

O[C@H]1[C@H](O)[C@@H](Cn2nnc(-c3ccccc3)c2-c2ccccc2)OCO[C@@H]1Cn1nnc(-c2ccccc2)c1-c1ccccc1
inactive: [1] 53.3% | [2] 31% | [6] 50.9% | [4] 28.8%

CC(=N\N=C\c1ccccn1)/C(C)=N/N=C/c1ccccn1
inactive: [1] 7.8% | [2] 10.3% | [6] 30.6% | [4] -14.2% | [5] -53.3%

O=S(=O)(O)c1cc(O)c2c(O)cc(S(=O)(=O)O)cc2c1
inactive: [1] -0.75% | [2] -20.1% | [3] -21.2% | [4] -8.1% | [5] -4.7%

O=C1C=CC=C/C1=C1\N=C(c2ccccc2OCC(=O)c2ccc(Br)cc2)SS1
inactive: [1] 10.1% | [2] 18.1% | [6] 8.75% | [4] -0.75% | [5] -43.5%

COc1ccc(OC)c(N(CN2C(=O)CCC2C(=O)O)C(C)=O)c1 (configuration not stated)
inactive: [1] 10.2% | [2] 10.2% | [6] 1.05% | [4] -17.7% | [5] -23.3%

[O-]c1ccccc1/C=N/C(/N=C/c1ccccc1[O-])c1ccccc1O.[O-]c1ccccc1/C=N/C(/N=C/c1ccccc1[O-])c1ccccc1O.[Zr+4]
inactive: [1] 0.55% | [2] 6.4% | [3] -1.6% | [5] 2.4%

COC(=O)C(=O)C(C(=O)C(=O)Nc1ccccc1OC)c1nc2ccc([N+](=O)[O-])cc2[nH]c1=O (configuration not stated)
inactive: [1] 16.4% | [2] 19.4% | [3] 10.9% | [4] 36.1% | [5] 21.6%

O=C(OCC1OC(Oc2ccccc2CO)C(O)C(O)C1O)c1ccccc1 (configuration not stated)
inactive: [1] -2.1% | [2] 1.45% | [5] 0.45%

Cc1nc2c(Cl)c(Cl)ccc2s1
inactive: [1] 3.6% | [2] -20.9% | [5] 24.2%

CCCCCCCCCCCC(=O)CCCCC
inactive: [1] -29.5% | [2] -17.1% | [5] -29.4%

N/C(Cc1ccc(N)cc1)=N\O
inactive: [1] -17.4% | [2] -13.6% | [5] -13.8%

Cc1ccc(CNc2ccc(F)cc2)cc1
inactive: [1] 29.9% | [2] 28.9% | [5] 19.8%

CCOc1ccc(/C=N/NS(=O)(=O)c2ccc(C)cc2)cc1
inactive: [1] -3.6% | [2] -34.5% | [5] -8.2%

C[Si]1(C)N[Si](C)(C)N[Si](C)(C)N1
inactive: [1] 13.2% | [2] -19.6% | [5] 2.3%

O=C1NC(c2ccc3ccccc3c2)Nc2ccccc21 (configuration not stated)
inactive: [1] -2.85% | [2] -9.2% | [5] 19.1%

CC(=O)NS(=O)(=O)c1ccc2sc(C)nc2c1
inactive: [1] -32% | [2] -22.6% | [5] -27.7%

CCCN(CCC)CCC(=O)OCC
inactive: [1] -18.2% | [2] -29.2% | [5] -10.9%

COc1ccc(/C=C(\C#N)c2ccc(C)cc2)cc1OC
inactive: [1] 50.4% | [2] 52.8% | [5] 38.1%

CCN(CC)CCCOC(=O)N(Cc1ccc(Cl)cc1)C1CC1
inactive: [1] 51.2% | [2] 12.8% | [5] 46.6%

CC(C)c1nc(-c2ccccc2)c(-c2ccccc2)[nH]1
inactive: [1] 43.2% | [2] 13.1% | [5] 54.7%

Nc1ccccc1CCc1ccccc1N
inactive: [1] 18.2% | [2] -10.1% | [5] 12.4%

Cc1ccc(NC(=O)/C=C/C(=O)O)c(NC(=O)/C=C/C(=O)O)c1
inactive: [1] 4.8% | [2] -1.15% | [5] 28.8%

Cc1cccc(C2NC(=O)c3ccccc3N2)c1 (configuration not stated)
inactive: [1] 9.35% | [2] -15.8% | [5] 10.5%

CCOC(=O)CN1C(=O)C(=O)c2ccccc21
inactive: [1] 18.9% | [2] 5.3% | [5] 24.4%

CCOC(=O)C(=Cc1c[nH]c2ccc(Br)cc12)C(=O)OCC
inactive: [1] -17.5% | [2] -22.9% | [5] -5.15%

Clc1cccc(Cl)c1Br
inactive: [1] 7.45% | [2] -26.2% | [5] 16.9%

NC(Cc1ccccc1)C(=O)NCC(=O)NCC(=O)O (stereo not drawn) (H-[ξF]-Gly-Gly-OH)
inactive: [1] 13% | [2] -1.35% | [5] 4.55%

Cc1ccc(NC(=S)N(C)C)cc1C
inactive: [1] -2.7% | [2] -26.3% | [5] 1.1%

CC(=O)C1=CCC2C3CC(C)=C4CC(O)CCC4(C)C3CCC12C (configuration not stated)
inactive: [1] 24.9% | [2] -1.15% | [5] -2.95%

Clc1ccc(C=NCCN=Cc2ccc(Cl)c(Cl)c2)cc1Cl
inactive: [1] -14.5% | [2] -20.3% | [5] -9.3%

CN(c1ccccc1Cl)S(C)(=O)=O
inactive: [1] -4.2% | [2] -42.6% | [5] -0.25%

Oc1ccccc1C=NCC1CCC(CN=Cc2ccccc2O)CC1 (configuration not stated)
inactive: [1] 8.85% | [2] 13.1% | [5] 21%

CCOC(=O)C1CCC(C(=O)OCC)N1c1ccc(C=O)cc1 (configuration not stated)
inactive: [1] 16.1% | [2] -18.1% | [5] -3.45%

CCOc1ccc(N2C(=O)C3C4c5ccccc5C(c5ccccc54)C3C2=O)cc1 (configuration not stated)
inactive: [1] 27% | [2] 6.45% | [5] 29%

CC1(C)OC(=O)C(=Cc2c(Cl)cccc2Cl)C(=O)O1
inactive: [1] 0.05% | [2] 7.85% | [5] -7.3%

NC(=O)c1ccccc1OCC(O)CO (configuration not stated)
inactive: [1] -7.6% | [2] -24.4% | [5] 26.1%

From PubChem BioAssay (NCI)
